Data as given in PubChem BioAssay (EPA / NIEHS).
Records with an inconclusive call do not appear. The source made the active and inactive calls. The calls were made as follows: active = hit-call score of the fitted dose curve at least 0.9, where 1 is the maximum; inconclusive = response in the unintended direction; inactive = score below 0.9.

molecular target: human Fibroblast Growth Factor Receptor 1 (FGFR1), FGFR1 (gene 2260) (UniProt P11362); assay: NVS_ENZ_hFGFR1: NovaScreen (NVS) Enzymatic Assay for human Fibroblast Growth Factor Receptor 1 (FGFR1) (AID 2283159);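 as to AC50: hits lower the signal so potencies describe inhibitors of the kinase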
Sequence (P11362 whole entry, looked up): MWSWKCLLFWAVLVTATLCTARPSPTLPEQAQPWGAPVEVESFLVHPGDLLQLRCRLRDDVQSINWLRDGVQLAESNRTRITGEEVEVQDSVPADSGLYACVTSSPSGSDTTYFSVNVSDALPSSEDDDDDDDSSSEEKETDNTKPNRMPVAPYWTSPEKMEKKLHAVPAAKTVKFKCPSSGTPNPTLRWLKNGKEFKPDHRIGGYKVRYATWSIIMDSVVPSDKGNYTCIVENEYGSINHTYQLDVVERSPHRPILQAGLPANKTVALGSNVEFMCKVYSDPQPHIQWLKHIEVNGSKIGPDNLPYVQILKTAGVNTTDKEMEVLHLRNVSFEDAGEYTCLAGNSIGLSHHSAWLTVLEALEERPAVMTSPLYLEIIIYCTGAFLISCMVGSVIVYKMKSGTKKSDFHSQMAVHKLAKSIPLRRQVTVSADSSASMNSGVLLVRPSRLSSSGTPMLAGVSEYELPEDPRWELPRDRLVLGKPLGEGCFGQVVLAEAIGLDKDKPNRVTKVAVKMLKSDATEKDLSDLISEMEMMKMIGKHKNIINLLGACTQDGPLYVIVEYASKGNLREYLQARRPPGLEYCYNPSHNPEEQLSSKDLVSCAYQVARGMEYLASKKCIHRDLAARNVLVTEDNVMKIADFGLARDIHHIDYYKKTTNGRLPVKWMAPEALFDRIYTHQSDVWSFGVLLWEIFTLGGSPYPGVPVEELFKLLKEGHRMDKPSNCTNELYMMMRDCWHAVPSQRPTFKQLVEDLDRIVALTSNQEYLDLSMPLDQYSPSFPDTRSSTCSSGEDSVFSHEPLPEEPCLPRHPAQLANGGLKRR
Summary of the method: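 Cell-free recombinant kinase with fluorescent substrate, product separated by electrophoretic mobility shift; read 1 hour after dosing, loss of signal relative to DMSO. Initial screen in duplicate at 25 uM, actives followed in concentration series.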

Row | SMILES | AC50 | outcome
1 | CC(c1ccc(O)cc1)(c1ccc(O)cc1)c1ccc(O)cc1 | 25 µM (active) | –
2 | Clc1ccc(C(c2ccccc2Cl)C(Cl)(Cl)Cl)cc1 (stereo not given) | – | inactive
3 | C=CC(=O)NCNC(=O)C=C | – | inactive
4 | Cc1cccc([N+](=O)[O-])c1 | – | inactive
5 | O=C(N[C@H]1CN2CCC1CC2)c1cc2ccoc2cn1 | – | inactive
6 | Cc1ccccc1CO[C@@H]1C[C@@]2(C(C)C)CC[C@]1(C)O2 | – | inactive
7 | c1cc2ccc3cccc4ccc(c1)c2c34 | – | inactive
8 | ClC(Cl)=C(c1ccc(Cl)cc1)c1ccc(Cl)cc1 | – | inactive
9 | O=S(=O)(O)C(F)(F)C(F)(F)C(F)(F)C(F)(F)F | – | inactive

molecular target: Histone deacetylase 3 (Homo sapiens) (UniProt O15379); assay: NVS_ENZ_hHDAC3: NovaScreen (NVS) Enzymatic Assay for human Histone Deacetylase 3 (HDAC3) (AID 2283163)
Sequence (O15379 whole entry, looked up): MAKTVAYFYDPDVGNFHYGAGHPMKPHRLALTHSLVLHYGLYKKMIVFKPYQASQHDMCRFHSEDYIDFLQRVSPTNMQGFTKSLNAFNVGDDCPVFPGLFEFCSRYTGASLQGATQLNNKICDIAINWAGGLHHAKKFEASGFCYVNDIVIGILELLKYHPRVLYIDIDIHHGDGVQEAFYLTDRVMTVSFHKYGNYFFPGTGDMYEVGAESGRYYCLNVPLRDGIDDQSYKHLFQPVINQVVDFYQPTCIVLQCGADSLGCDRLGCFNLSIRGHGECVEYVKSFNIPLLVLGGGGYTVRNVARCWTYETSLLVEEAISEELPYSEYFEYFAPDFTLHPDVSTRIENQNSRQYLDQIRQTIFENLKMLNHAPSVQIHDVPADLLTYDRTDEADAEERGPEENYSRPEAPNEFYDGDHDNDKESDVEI
Summary of the method: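 Cell-free enzyme format: loss of fluorescent product after mobility-shift separation, 1 h incubation, recombinant human HDAC3. Single 25 uM duplicate screen first, then concentration series to a 50 uM top for hits; DMSO as baseline.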

Row | SMILES | outcome
10 | CCOP(=S)(OCC)SCSC(C)(C)C | inactive
11 | Nn1cnnc1 | inactive
12 | c1cc2ccc3cccc4ccc(c1)c2c34 | inactive

molecular target: Glycogen synthase kinase-3 beta (Homo sapiens) (UniProt P49841); assay: NVS_ENZ_hGSK3b: NovaScreen (NVS) Enzymatic Assay for human Glycogen Synthase Kinase-3 beta (GSK3b) (AID 2283165)
Sequence (P49841 whole entry, looked up): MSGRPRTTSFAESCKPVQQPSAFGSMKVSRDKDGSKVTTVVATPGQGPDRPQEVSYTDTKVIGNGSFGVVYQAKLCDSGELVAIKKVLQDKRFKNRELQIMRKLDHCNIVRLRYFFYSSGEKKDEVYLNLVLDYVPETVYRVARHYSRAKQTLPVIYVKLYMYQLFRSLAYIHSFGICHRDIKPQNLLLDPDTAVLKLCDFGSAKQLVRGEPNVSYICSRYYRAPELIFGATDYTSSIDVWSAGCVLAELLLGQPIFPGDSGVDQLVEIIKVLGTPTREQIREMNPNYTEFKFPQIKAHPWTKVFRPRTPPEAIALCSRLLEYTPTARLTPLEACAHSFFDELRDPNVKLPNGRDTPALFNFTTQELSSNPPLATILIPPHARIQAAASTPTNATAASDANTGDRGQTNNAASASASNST
Summary of the method: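 Recombinant enzyme with specific fluorescent substrate, 1 h, product separated by electrophoretic mobility shift. Primary duplicate screen at 25 uM; actives (e.g. 30% inhibition) followed in singleton concentration-response to 50 uM. Signal loss fitted versus DMSO.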

Row | SMILES | outcome
13 | Cc1ccc(O)c(C)c1 | inactive
14 | Cc1ccccc1[N+](=O)[O-] | inactive
15 | O=C(NC(=O)c1cc(F)c(F)cc1Cl)Nc1cc(F)ccc1N1CCC(C(=O)O)CC1 | inactive
16 | Cc1cc(O)ccc1Cl | inactive
17 | COc1ccc(O)c(C(C)(C)C)c1 | inactive
18 | Clc1ccc(Cl)cc1 | inactive
19 | C=CC(N)=O | inactive
20 | Cc1ccccc1O | inactive
